Screening results: PubChem BioAssay, National Center for Advancing Translational Sciences (NCATS)
D2 PAM-1 – positive allosteric modulators of human D2 dopamine receptor; 360,000 tested, 0.23% active; potentiation, % (no concentration beside the values); AID 624464; DiscoveRx D2 beta-arrestin cells, luminescence, 90 min; 100% = 57 uM dopamine signal; in the data active = potentiation above about 50%; inconclusive = mostly about 30% to 49%
Target sequence (P14416 whole entry, looked up): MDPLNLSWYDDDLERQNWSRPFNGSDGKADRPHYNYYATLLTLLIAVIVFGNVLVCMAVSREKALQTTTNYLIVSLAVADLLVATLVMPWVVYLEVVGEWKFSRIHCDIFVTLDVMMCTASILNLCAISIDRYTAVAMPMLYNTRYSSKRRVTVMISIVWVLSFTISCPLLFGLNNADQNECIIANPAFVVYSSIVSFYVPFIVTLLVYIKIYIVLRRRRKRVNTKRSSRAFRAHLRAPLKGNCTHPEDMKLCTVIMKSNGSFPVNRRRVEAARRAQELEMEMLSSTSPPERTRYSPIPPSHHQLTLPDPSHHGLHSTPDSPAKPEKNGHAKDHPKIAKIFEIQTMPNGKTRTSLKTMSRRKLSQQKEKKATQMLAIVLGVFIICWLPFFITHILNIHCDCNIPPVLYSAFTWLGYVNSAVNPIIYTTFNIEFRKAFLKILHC
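D2 cells co-treated with compound plus 50 nM dopamine (EC20) for 90 min at 37 deg C to detect potentiation. Beta-arrestin recruitment was read as enzyme-fragment luminescence after 1 h at ambient temperature. Full response was set by 57 uM dopamine.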
D2 ag-1 – D2 dopamine receptor (human) agonism | HEK293 T-REx D2 cells, calcium flux agonist mode | AID 485358 | activation, % at 2 µM | 340,000 tested, 0.53% active | P14416;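 active = activation over 3 SD above normal in the single-dose calcium agonist read, cut at about 30% in these data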; note: 0% is about no effect
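Agonism is scored from calcium flux in a force-coupled, inducible HEK293 cell line expressing D2, read kinetically for 180 s after compound addition against dopamine controls.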
D2 antagonist – D2 dopamine receptor (human) antagonism | P14416 | HEK293 TREx D2 cells, calcium flux, dopamine EC80 | inhibition, % at 10 µM | 340,000 tested, 2% active | AID 485344; in the data active = inhibition above about 30%; inactive = below that, where a call was filed; note: 0% is about no effect
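Inhibition of EC80 dopamine-driven calcium flux, recorded kinetically, defines activity here; cells are a tetracycline-induced HEK293 T-REx line expressing force-coupled D2.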
D2 PAM-2 – positively modulates the human D2 dopamine receptor allosterically; P14416; HEK293 T-REx D2, calcium flux, EC20 dopamine potentiation; potentiation, % at 10 µM; 340,000 tested, 0.34% active; AID 485347;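 active = potentiation over 3 SD above the plate norm, cut at about 30% in these data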; note: 0% is about no effect
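Cells plated with tetracycline inducer and held overnight at 30 C; calcium dye loaded 30–90 min at room temperature; baseline taken, compound added and read 180 s; EC20 dopamine then added and read 180 s.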
D2 ag-2 – activates the human D2 dopamine receptor; DiscoveRx PathHunter D2 beta-arrestin, luminescence, 90 min; 100% = 57 uM dopamine signal; activation, % (no concentration beside the values); 360,000 tested, 0.084% active; in the data active = activation above about 40%; inconclusive = between about 15% and that limit
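DiscoveRx PathHunter D2 beta-arrestin cells (2,100/well) attached overnight, then compound-stimulated 90 min at 37 C in HBSS/10 mM HEPES/0.1% Tween-20 buffer; beta-galactosidase complementation read by luminescence after 1 h at ambient temperature. Dopamine 57 uM final (EC100) as control.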
Active calls of the source: *; ? = inconclusive; · = no result given. Sampled rows, rich in hits. Any-hit rate of the full collection: about 2.4%.

SMILES | D2 PAM-1 | D2 ag-1 | D2 antagonist | D2 PAM-2 | D2 ag-2
COc1ccc(OCC(=O)NCCNC(=O)c2cccnc2)cc1 | 0 | 0 | -6 | 3 | -4
Cc1ccc(C)c(N2CCN(Cc3nnnn3C3CCCCC3)CC2)c1 | -8 | 1 | 7 | 13 | -2
COC(=O)/C(=C/c1ccc(OC)cc1)NC(=O)c1ccco1 | 4 | 0 | 8 | -4 | -1
O=C(NC1CCN(C(=O)Nc2cccc(Cl)c2)CC1)C1CCCCC1 | -5 | 0 | 7 | 0 | -2
CN(C)C=Nc1c(Br)cc(Br)c2nonc12 | 1 | 63* | 2 | -8 | 0
Cc1ccc(-c2nc3ccc([N+](=O)[O-])cc3[nH]2)cc1 | -1 | 0 | 45* | 0 | 0
O=C(CCC(=O)Nc1ccc(F)cc1)N/N=C/c1ccccc1O | -20 | 0 | 34* | -7 | -2
CCOC(=O)CSc1nnc(Cc2ccccc2)n1-c1cccc(Cl)c1 | 0 | 1 | -3 | 32* | -5
Cc1cc(OC(C)C(=O)NC2CCN(Cc3ccccc3)CC2)c2c(C)cc(=O)oc2c1 (centres undefined) | -33 | -1 | 73* | -19 | 3
S=C(Nc1ccccc1Cl)NC1CCN(Cc2ccccc2)CC1 | -38 | 0 | 85* | -24 | 1
Cc1noc(NS(=O)(=O)c2ccc(NC(=O)C(F)(F)F)cc2)c1C | -3 | -1 | -15 | 4 | -2
CCN(CC)S(=O)(=O)c1ccc(N2CCOCC2)c(NS(=O)(=O)c2ccc(Cl)s2)c1 | -7 | · | · | · | 1
CC(SCc1ccccc1)C(=O)N/N=C/c1cccs1 (centres undefined) | -8 | 0 | -8 | 0 | -2
CCOc1cc(/C=N/NC(=O)c2cccnc2)ccc1O | 3 | 0 | 31* | 4 | -8
Cc1[nH]c(=O)[nH]c(=O)c1S(=O)(=O)N1CCCC(C(=O)NCCc2ccc(Cl)cc2)C1 (centres undefined) | -15 | 0 | 65* | -17 | -1
COc1ccc(/C(N)=N/OC(=O)c2ccc([N+](=O)[O-])c(C)c2)cc1OC | -5 | 0 | -11 | -4 | 2
CCOc1cc(N2CCOCC2)c(OCC)cc1NC(=O)CSc1ncccn1 | 1 | -1 | -9 | 12 | 3
O=C1CC(c2ccccc2F)c2cc3c(cc2N1)CCC3 (centres undefined) | -2 | 0 | 10 | 8 | 4
O=CNCc1nc2ccccc2n1CCc1ccccc1 | -2 | · | -2 | · | 6
Cc1cc(NC(=O)CCS(=O)(=O)c2nc(-c3ccccc3)cc(C(F)(F)F)n2)no1 | -19 | 1 | 13 | 38* | -7
Cc1cc(C)nc(N2CCN(c3nc(C)cc(C)n3)CC2)n1 | · | -1 | 0 | -5 | ·
Cc1cc(C)n(CCNC(=O)c2ccco2)n1 | 1 | 0 | -11 | 31* | -1
O=C(NNS(=O)(=O)c1ccc(Cl)cc1)c1sccc1-n1cccc1 | -7 | · | · | · | -4
COc1ccc(N2CCN(c3nc(Cl)nc(Nc4ccc(F)cc4)n3)CC2)cc1 | -1 | 4 | 4 | 1 | 0
Oc1ccccc1N1CCN(C(=S)Nc2ccc(SC(F)F)cc2)CC1 | 23 | 3 | -10 | 7 | 8
SMILES | D2 PAM-1 | D2 ag-1 | D2 antagonist | D2 PAM-2 | D2 ag-2
CCN(CC)c1ccc(/C=N/NC(=O)c2nnn(-c3nonc3N)c2C(C)C)c(O)c1 | -5 | 0 | -12 | -4 | -3
Cc1c(C(Nc2ccccn2)c2ccc(Cl)cc2)c(=O)n(-c2ccccc2)n1C (centres undefined) | 7 | 0 | 0 | 26 | 1
CC(C)COC(=O)c1ccc2c(c1O)C(=O)c1ccccc1C2=O | 62* | 0 | 2 | -1 | 13
CC1CCCCC1NC(=O)CCS(=O)(=O)c1ccc2c(c1)NC(=O)CS2 (centres undefined) | -3 | -1 | 7 | -5 | 3
O=C(N/N=C/c1ccsc1)C1CC1 | -3 | 0 | 0 | 40* | -2
Cc1ccc(NC(=O)CSc2nncs2)cc1Cl | -19 | 3 | 48* | -19 | -2
